# IL1B secr inh = inflammasome signaling inhibition, IL-1 beta readout. THP-1 LPS/ATP IL-1B secretion, AlphaLISA, 16 h; hits give low values. activity change, % at 57.5 µM. actives 4.7% (n = 360,000); in the data active = activity change below about -50%; inconclusive = mostly about -30% to -49%
#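 THP-1 cells pretreated 1 hr with compounds (up to 57.5 uM final), then stimulated with LPS (250 ng/mL final) plus ATP (1.25 mM final); secreted IL-1B measured by AlphaLISA after 16 hr, decreased signal indicating inhibition.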
# ELG1 DNA repair = ELG1-dependent DNA repair inhibition; Potency, µM (highest dose often 46.1 µM), without a hit: top-dose activity change, negative = inhibition, most hits filed as inhibitors; actives 2.3% (n = 330,000); AID 504467; HEK293T ELG1-luciferase reporter, luminescence, 16 h; DNA damage induced by 5-fluorouridine; also: potency is read from the fitted curve at half-maximal effect; nearly all actives have a fitted effect of over 55% in size
#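 Reporter activity after DNA damage by 5-fluorouridine is monitored. Compound-treated cells incubate 16 hr at 37 °C, then ONE-Glo is added for 30 min before luminescence reading.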
# VP16 counter = counter-screen for ROR gamma inhibitors: Gal4-VP16 reporter | Potency, µM (top dose mostly 53.6 µM), inactives show top-dose activity, negative = inhibition, usual class: inhibitors | Drosophila S2 Gal4-VP16 UAS-luciferase, luminescence, 20 h | actives 3.5% (n = 310,000) | AID 2546;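 also: Gal4-VP16 expression switched on by copper sulfate through the metallothionein promoter; potency is read from the fitted curve at half-maximal effect; nearly all actives have a fitted effect of over 50% in size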
# RORg inh = blocks mouse ROR gamma transcriptional activity. Drosophila S2 Gal4-RORgamma UAS-luciferase reporter, 20 h. P51450. Potency, µM (highest dose often 53.6 µM), for the others: at the highest dose activity change, negative = inhibition, most hits filed as inhibitors. AID 2551. actives 5.4% (n = 310,000); also: potency is read from the fitted curve at half-maximal effect; nearly all actives have a fitted effect of over 60% in size
# Target sequence (P51450 whole entry, looked up, the tested form may be a part): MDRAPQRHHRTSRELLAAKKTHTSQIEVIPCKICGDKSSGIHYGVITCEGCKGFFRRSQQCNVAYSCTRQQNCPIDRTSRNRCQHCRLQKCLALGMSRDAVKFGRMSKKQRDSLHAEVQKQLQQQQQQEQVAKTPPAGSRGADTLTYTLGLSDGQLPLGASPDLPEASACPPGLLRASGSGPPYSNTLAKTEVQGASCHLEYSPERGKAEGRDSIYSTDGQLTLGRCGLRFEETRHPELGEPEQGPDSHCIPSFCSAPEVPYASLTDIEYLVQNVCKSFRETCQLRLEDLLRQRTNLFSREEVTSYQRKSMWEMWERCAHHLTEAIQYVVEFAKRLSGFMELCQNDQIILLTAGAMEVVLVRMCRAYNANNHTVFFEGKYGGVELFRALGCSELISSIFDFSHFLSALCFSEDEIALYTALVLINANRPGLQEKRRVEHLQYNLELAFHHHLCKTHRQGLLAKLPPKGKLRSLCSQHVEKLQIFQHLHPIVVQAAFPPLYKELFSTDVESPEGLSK
#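 In this cell-based reporter format, copper sulfate (700 uM final) drives Gal4–ROR gamma fusion expression from a metallothionein promoter in Drosophila Schneider cells; compounds preincubated 1 hr, reporter read after 20 hr at ambient temperature.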
# DT40 TDP1 no CPT = qHTS for Inhibitors of human tyrosyl-DNA phosphodiesterase 1 (TDP1): qHTS in cells in absence of CPT; Potency, µM (doses to about 46.2 µM), for inactives: at the top dose activity change, negative = growth inhibition, most hits filed as inhibitors; DT40 Tdp1-/- hTDP1 cells, no CPT, ATP luminescence, 48 h; actives 15% (n = 420,000); also: potency is read from the fitted curve at half-maximal effect; nearly all actives have a fitted effect of over 55% in size
#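 Chicken DT40 Tdp1-/- cells stably complemented with human TDP1 were seeded at 400 cells/well with DMSO in place of 20 nM camptothecin. After compound pinning, cells grew at least 48 hr at 37 °C; viability read by CellTiter-Glo luminescence.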
# DT40 TDP1 CPT = growth inhibition of DT40 Tdp1-/-;hTDP1 cells with camptothecin (screen for TDP1 inhibitors); actives 12% (n = 420,000); chicken DT40 Tdp1-/-;hTDP1 cells + 20 nM CPT, ATP luminescence, 48 h; Potency, µM (series often up to 46.2 µM), for inactives: at the top dose activity change, negative = growth inhibition, usual class: inhibitors; also: potency is read from the fitted curve at half-maximal effect; nearly all actives have a fitted effect of over 55% in size
#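 Chicken DT40 Tdp1-/- cells complemented with human TDP1, 400 cells/well, exposed to compounds plus 20 nM camptothecin for at least 48 h at 37 C; viability read as ATP content by CellTiter-Glo luminescence.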
# An asterisk follows results filed as active; ? = inconclusive; · = no result given; [ ] = another dose, or the depositor's remark. This is a sample that favours compounds with a hit; in the whole collection about 21% have one here. Unless noted, calls follow the shape of the dose curve; as a rule, active = well fitted curve in the direction sought with a large enough effect; inconclusive = small, poorly fitted or top-dose-only effect, or another doubt; inactive = no such curve, though single readings can be large; an effect the other way counts as inactive or inconclusive. % is scaled to controls: 0 for no effect and ±100 for the full control effect.
SMILES,IL1B secr inh,ELG1 DNA repair,VP16 counter,RORg inh,DT40 TDP1 no CPT,DT40 TDP1 CPT
CCc1nnc(NC(=O)CSc2nnc(C(C)NC(=O)c3ccccc3)n2C)s1 (stereo not drawn),-1.6,2.5%,-20.1%,2.5%,-5.8%,-1.9%
O=C(/C=C/c1ccc2c(c1)OCO2)Nc1nc(-c2ccccc2)cs1,?,18.4µM*,-1.7%,28.2%,?,?
CC1=C(C(=O)OCC2CCCO2)C(c2ccccc2OC(C)C)C2=C(CC(c3ccco3)CC2=O)N1 (stereo not drawn),-9.6,-5.4%,·,0.5%[0.365 µM],?,-30.0%
COc1cc2c(cc1OC)-c1cc3nc4ccccc4nc3n1C(C)(C)C2,·,·,?,?,8.41µM*,11.9µM*
CCCCCCCNC(=O)C1(CC2CC(c3ccc(Cl)cc3)=NO2)CCN(C(=O)CCCCCBr)CC1 (stereo not drawn),?,?,-2.8%,41.9%,18.4µM*,16.4µM*
COc1ccc(C(=O)Nn2c(SCC(=O)NCC3CCCO3)nc3ccccc3c2=O)cc1 (stereo not drawn),-20.9,?,?,7.08µM*,-26.8%,-1.9%
OCl,·,·,-9.7%,8.5%,-4.0%,-1.8%
Cc1ccc2c(c1)N(C(=O)CCC(=O)Nc1ccccc1Cl)CC(C)O2 (stereo not drawn),-25.8,?,1.4%,-14.7%,?,?
CC(C)C(=O)NC(NC(=S)Nc1ccc(S(N)(=O)=O)cc1)C(Cl)(Cl)Cl (stereo not drawn),-13.3,5.3%,1.1%,-6.8%,1.6%,-7.2%
COc1ccc(-c2nn(C)c(=O)c3ccccc23)cc1CNC(=O)c1ccco1,-17.8,13.3%,?,-23.1%,?,?
O=S(=O)(Nc1ccc(O)c2ccccc12)c1cccs1,-98.9*,9.2µM*,-26.0%,?,4.61µM*,2.06µM*
Cc1ccc(S(=O)(=O)N2C[C@H]3[C@H]4C(=O)N(c5ccccc5)C(=O)[C@H]4C[C@H](OC(=O)Nc4cccs4)[C@@]3(O)C2)cc1,-19.3,·,·,·,?,-27.7%
c1coc(CNc2ncnc3sc4c(c23)CCCCC4)c1,-2.8,?,7.1%,-18.4%,?,?
CCN(CC)S(=O)(=O)c1ccc2oc(SCc3ccc(F)cc3)nc2c1,-6.2,3.8%,?,?,20.6µM*,?
Cc1c(-n2cc(C(=O)O)c(=O)c3cc(F)c(N4CCCC4)c(F)c32)c(=O)n(-c2ccccc2)n1C,-16.3,12.6%,0.1%,-1.9%,23.1µM*,16.4µM*
O=C1CC(N(O)c2ccccc2)C(=O)N1c1ccc(Cl)c(Cl)c1 (stereo not drawn),-17.5,16.8%,-0.3%,14.3%,?,?
O=C(O)CCC1CCCC1,·,·,-7.9%,-13.2%,·,·
COc1ccccc1-c1nn2c(-c3cc(C)[nH]n3)nnc2s1,·,·,·,·,7.94µM*,8.91µM*
Cc1noc(C)c1C(=O)Nc1nc(C23CC4CC(CC(C4)C2)C3)cs1,-58.4*,?,22.4µM*,?,18.4µM*,?
COc1cccc(NC(=O)CCc2c(C)nc3c4cccnc4nn3c2C)c1,·,·,·,·,18.4µM*,?
Cc1ccc(C(=O)C2CCN(CC(=O)Nc3ccccc3C)CC2)cc1,-15.8,?,1.2%,-5.3%,?,?
C=CCN(C(=O)C1CSC2(C)CCC(=O)N12)c1nc(-c2ccccc2)cs1 (stereo not drawn),-25.8,?,·,·,23.1µM*,18.4µM*
N#Cc1ccccc1S(=O)(=O)N1CCN(c2nc(-c3cccnc3)nc3ccccc23)CC1,-5.8,?,·,·,?,?
O=P(O)(c1ccc(Cl)cc1)c1ccc(Cl)cc1,17.2,-2.9%,0.7%,-19.6%,-2.1%,-10.6%
O=C(O)c1cccc(S(=O)(=O)N2CCc3ccccc3C2)c1,22.3,5.3%,4.4%,-31.4%,-3.3%,-2.3%
SMILES,IL1B secr inh,ELG1 DNA repair,VP16 counter,RORg inh,DT40 TDP1 no CPT,DT40 TDP1 CPT
CC(=O)N(C)c1cc([N+](=O)[O-])ccc1OCc1ccccc1,6.1,·,·,·,-22.0%,-9.4%
CCCCNC(=O)C[C@@H]1C[C@@]2(C(=O)OCC)CCCC=C2N(Cc2ccc(Cl)cc2Cl)C1=O,?,·,·,·,-92.2%,20.6µM*
CCCCn1c(N)c(N(CCOC)C(=O)COC(=O)COc2cc(C)c(Cl)cc2C(C)C)c(=O)[nH]c1=O,-97.7*,12.8%,·,·,-14.1%,12.1%
COc1ccc(NC(=O)CCCCCn2nnc3ccccc3c2=O)cc1,-6.0,-1.6%,-8.6%,-8.8%,-51.6%,-20.0%
C=CCNC(=O)/C(C#N)=C/c1ccc(SC)cc1,-57.4*,-18.2%,11.2%,-1.9%,?,-6.3%
Cc1ccc(-n2nnnc2SCC(=O)N(CC(C)C)c2c(N)n(CC(C)C)c(=O)[nH]c2=O)cc1,-51.7*,5.2%,2.1%,5.1%,-11.1%,20.3%
O=C(N/N=C/c1cccc2ccccc12)c1ccncc1,-1.7,8.5%,-4.0%,-22.0%,-16.2%,2.4%
COc1ccc(-n2c(=S)[nH]c3cc(C(=O)NCc4ccc(F)cc4)ccc3c2=O)c(OC)c1,-13.9,-8.5%,?,?,?,?
c1nc2n(n1)C1=C(CCCC1)C1(CCCCC1)N2,-5.6,0.8%,?,2.51µM*,-9.9%,-7.6%
COc1ccc(N2CCN(C(c3ccc4ncccc4c3)c3nnnn3C(C)(C)C)CC2)cc1 (stereo not drawn),-3.8,-6.1%,-18.1%,-17.8%,-5.9%,-5.0%
CCOC(=O)c1sc2c(c1C)c(=O)n(CCO)c(=O)n2Cc1ccccc1,-0.8,?,-5.3%,-0.4%,16.4µM*,14.6µM*
COc1ccc(OCCN(C)CC(=O)Nc2c(C)cccc2C)cc1,7.4,-1.0%,1.1%,-0.9%,23.1µM*,?
CN(Cc1ccccc1)c1oc(-c2ccco2)nc1C#N,-71.4*,6.8%,13.4%,-7.1%,-15.4%,-0.9%
O=C(NNC(=O)c1cc(-c2ccncc2)nc2ccccc12)c1ccccc1O,72.5,?,·,·,?,?
O=[N+]([O-])c1ccc(CNc2ccc(Cl)cc2)s1,?,?,·,·,-13.7%,-21.4%
COc1ccc(C(CCNCc2ccc(N(C)C)cc2)c2ccccc2OC)cc1 (stereo not drawn),-101.1*,-26.1%,-24.0%,-4.1%,14.6µM*,18.4µM*
O=C(Cn1cc(C(F)(F)F)cc(Cl)c1=O)NCc1ccccc1,-3.8,?,-21.4%,-1.0%,5.0%,5.4%
O=C(Cn1nnc(-c2ccccc2)c1COc1ccc2ccccc2c1)NCC1CC1,-8.6,·,·,·,?,18.4µM*
CC(C)COc1ccc(C(=O)NCC2(N3CCN(C)CC3)CCCCC2)cc1,·,·,·,·,18.4µM*,?
Cn1nc(-c2ccccc2F)c2cc(C(=O)Nc3ccc4c(c3)OCCO4)sc21,-64.7*,?,21.4%,?,20.6µM*,?
COc1ccc(-n2sc3ccccc3c2=O)cc1,-105.8*,·,·,·,2.91µM*,3.66µM*
CC(C(=O)Nc1ccc(S(=O)(=O)N2CCCC2)cc1)N1CCCC(C(N)=O)C1 (stereo not drawn),11.1,0.9%,·,·,-0.5%,-4.8%
COc1ccc(CCNS(=O)(=O)c2ccc3oc(C(=O)O)c(C)c3c2)cc1OC,7.3,6.2%,-5.8%,9.8%,11.3%,1.9%
CC(C)CN(CC(C)C)c1ccc(/C=C/c2ccnc3ccccc23)cc1,·,·,·,·,17.8µM*,12.6µM*
